These results are taken from article PMC5540273 (PLoS ONE, 2017).

Some test systems named below: KIT-autoinhibited; KIT; LATS1; LATS2; LCK; LIMK1; LIMK2; LRRK2; LTK; LYN; MAK; MAP3K15; MAP3K1; MAP3K2; MAP3K3; MAP3K4.
Details in all cases: concentration: 1 μM, replicates: in singlicate; n = 1
In the next assay the test system is T1, JNK3.
T1 construct: gene MAPK10

The subject of another assay is T2, LKB1.
T2 construct: gene STK11

The next assay has as its system T3, LOK.
T3 construct: gene STK10

The next assay relates to T4, LZK.
T4 construct: gene MAP3K13
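Also: KINOMEscan kinase panel screen.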

Turning to `COc1ccc(CSc2nnc(-c3ccc4ncsc4c3)o2)cc1C(F)(F)F`, the “%Inh” value in the assay on JNK3 is on record as 0%; with KIT-autoinhibited, 0%; in the assay with KIT, 18%; with LATS1, 12%; with LATS2, 0%; in the assay on LCK it was 0%. The “%Inh” value in the assay with LIMK1 stood at 0%; in the assay with LIMK2, 0%; in the assay with LKB1, 2%; in the assay on LOK it was 0%; with LRRK2 it was 0%; in the assay on LTK it was 0%. Further, the “%Inh” value with LYN, with LZK, in the assay on MAK, in the assay on MAP3K15, in the assay on MAP3K1 and in the assay with MAP3K2 was 0% in each case. Also, the “%Inh” value is on record as 0% with MAP3K3 and 7% with MAP3K4.

On to `COc1ccc(-c2coc3ccc(-c4nnc(C)o4)cc23)cc1`, for which the “%Inh” value came out at 0% in the assay with JNK3; 0% with KIT-autoinhibited; 1% in the assay with KIT; 0% in the assay with LATS1; 0% with LATS2; 0% in the assay on LCK. Also, the “%Inh” value in the assay on LIMK1 is 0%; with LIMK2 it was 0%; in the assay with LKB1 it was 5%; with LOK, 0%; in the assay with LRRK2, 0%; with LTK, 0%. The “%Inh” value is 10% in the assay with LYN; 0% with LZK; 0% in the assay on MAK; 0% in the assay with MAP3K15; 0% in the assay on MAP3K1; 0% with MAP3K2. The “%Inh” value in the assay with MAP3K3 is reported as 0%; in the assay on MAP3K4, 8%.

`CCCCc1nn2ncccc2c1-c1ccnc(NC2CC2)n1` [GW684374]: the “%Inh” value in the assay on JNK3 amounted to 82%; in the assay on KIT-autoinhibited it was 0%; with KIT it was 67%; with LATS1 it was 0%; with LATS2 it was 0%; in the assay on LCK it was 17%. Further, the “%Inh” value in the assay with LIMK1 is given as 33%; with LIMK2 it was 34%; with LKB1, 0%; in the assay with LOK, 0%; in the assay on LRRK2, 0%; with LTK, 0%. The “%Inh” value in the assay with LYN turned out to be 0%; with LZK, 0%; in the assay on MAK, 19%; with MAP3K15, 0%; with MAP3K1, 3%; in the assay with MAP3K2, 0%. The entries for the “%Inh” value in the assay on MAP3K3 and with MAP3K4 were 0% and 6%, respectively.

As for `COc1nccc(-c2c(-c3ccc(F)cc3)ncn2CCCN2CCOCC2)n1` [SB-282852], the “%Inh” value is recorded as 51% in the assay with JNK3; 20% with KIT-autoinhibited; 0% in the assay with KIT; 0% in the assay with LATS1; 27% in the assay on LATS2; 25% with LCK. Besides, the “%Inh” value in the assay on LIMK1 worked out at 0%; in the assay on LIMK2, 0%; with LKB1 it was 0%; in the assay on LOK, 45%; in the assay with LRRK2 it was 0%; with LTK it was 0%. Moreover, the “%Inh” value was determined as 0% with LYN; 0% in the assay on LZK; 29% in the assay with MAK; 0% in the assay with MAP3K15; 0% in the assay on MAP3K1; 0% in the assay with MAP3K2. Also, the “%Inh” value is listed as 13% in the assay with MAP3K3 and 7% with MAP3K4.

For the compound `CCn1c(-c2ccccc2)nc2cnccc21` [SB-733416], the “%Inh” value with JNK3 is reported as 7%; in the assay with KIT-autoinhibited, 0%; in the assay with KIT, 8%; with LATS1, 0%; in the assay on LATS2 it was 0%; in the assay with LCK, 18%. Also, the “%Inh” value is reported as 20% in the assay with LIMK1; 0% in the assay with LIMK2; 0% with LKB1; 0% in the assay on LOK; 51% in the assay on LRRK2; 0% in the assay on LTK. For the same compound, the “%Inh” value with LYN was found to be 0%; with LZK it was 0%; in the assay with MAK, 11%; in the assay with MAP3K15 it was 22%; in the assay on MAP3K1, 14%; in the assay with MAP3K2, 2%. The “%Inh” value in the assay with MAP3K3 and in the assay with MAP3K4 was 0% in each case.

On to `CC(=O)c1cccc(NC(=O)NC2CCN(c3ccnc(Nc4ccc(F)cc4)n3)C2)c1` (stereo not drawn) [GSK1379710], for which the “%Inh” value in the assay on JNK3 is 22%; in the assay on KIT-autoinhibited, 4%; in the assay on KIT, 49%; in the assay with LATS1, 0%; in the assay with LATS2, 2%; in the assay on LCK, 12%. Also, the “%Inh” value amounted to 11% in the assay on LIMK1; 22% with LIMK2; 23% in the assay on LKB1; 0% in the assay with LOK; 14% in the assay on LRRK2; 0% with LTK. Also, the “%Inh” value is on record as 0% with LYN; 28% in the assay with LZK; 47% in the assay on MAK; 7% in the assay on MAP3K15; 3% with MAP3K1; 0% in the assay with MAP3K2. The entries for the “%Inh” value in the assay on MAP3K3 and with MAP3K4 were 0% and 30%, respectively.

On to `Cc1c(Cn2c3ccccc3n3c(=O)cc(N4CCOCC4)nc23)cccc1C(F)(F)F` [GSK2306394], for which the “%Inh” value is recorded as 4% with JNK3; 0% with KIT-autoinhibited; 7% in the assay with KIT; 0% with LATS1; 0% with LATS2; 11% with LCK. The “%Inh” value in the assay on LIMK1 came out at 0%; with LIMK2, 3%; in the assay with LKB1, 0%; in the assay with LOK it was 0%; with LRRK2 it was 33%; with LTK, 11%. Also, the “%Inh” value with LYN was found to be 0%; in the assay with LZK it was 0%; with MAK, 15%; with MAP3K15, 0%; in the assay on MAP3K1, 14%; with MAP3K2, 2%. For the same compound, the “%Inh” value in the assay on MAP3K3 was determined as 0%; in the assay on MAP3K4, 18%.

For the compound `CC(C)c1cc(-c2ccc3c(N)n[nH]c3c2)nc(N)n1` [GSK2250882], the “%Inh” value with JNK3 came out at 8%; with KIT-autoinhibited, 0%; with KIT it was 9%; in the assay on LATS1 it was 0%; with LATS2 it was 0%; with LCK it was 9%. The “%Inh” value stood at 0% in the assay with LIMK1; 0% in the assay on LIMK2; 14% with LKB1; 0% in the assay with LOK; 0% with LRRK2; 0% in the assay with LTK. The “%Inh” value is 0% with LYN; 0% in the assay with LZK; 0% in the assay with MAK; 0% with MAP3K15; 0% in the assay on MAP3K1; 2% with MAP3K2. Further, the “%Inh” value with MAP3K3 stood at 2%; with MAP3K4 it was 1%.

In the case of `CC(=O)c1c(C)c2cnc(Nc3ccc(N4CCNCC4)cn3)nc2n(C2CCCC2)c1=O`, the “%Inh” value in the assay with JNK3 worked out at 0%; in the assay on KIT-autoinhibited, 0%; in the assay on KIT, 0%; in the assay on LATS1 it was 15%; in the assay on LATS2 it was 26%; with LCK it was 0%. The “%Inh” value in the assay with LIMK1 came to 0%; with LIMK2 it was 99.5%; in the assay with LKB1, 0%; in the assay on LOK it was 0%; in the assay with LRRK2 it was 0%; in the assay with LTK, 0%. Moreover, the “%Inh” value in the assay with LYN is 0%; with LZK it was 89%; in the assay on MAK, 0%; with MAP3K15, 0%; with MAP3K1, 0%; in the assay on MAP3K2, 0%. The “%Inh” value in the assay with MAP3K3 is reported as 0%; with MAP3K4 it was 14%.
